Experimental data reported in PubChem BioAssay AID1159580 (chemical genetic matrix, 2015).
Several values for one entry are separate records, joined by “and”; a condition that tells them apart may be missing. Identical values can stand only once. The whole screen tested about 5,500 compounds, of which about 2,000 (36%) were called active. About 18% were inconclusive and are not listed. Cut-off read from the data, not from the text of the source: active = normalized growth mostly below about 0.91 (no sharp cut-off); inconclusive = no clear call, values can overlap the other calls; inactive = mostly above about 0.92. The list shows a part of the results.

Assay: chemical genetic growth profiling, strain panel (AID 1159580);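 note: tested at 20 µM; growth read once vehicle control cultures reached saturation at 30 °C; 1 = growth at the plate median or of vehicle wells; lower values mean less growth of the strain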
Details: S. cerevisiae deletion strains, growth OD

Measured: normalized growth

O=C(CCCN1CC=C(n2c(=O)[nH]c3ccccc32)CC1)c1ccc(F)cc1
inactive: locus YAL013W, strain DEP1, active compounds read low 0.99 | locus YAL021C, strain ccr4, active compounds read low 0.958 | locus YAL026C, strain drs2, active compounds read low 0.992 | locus YAL030W, strain snc1, active compounds read low 0.988 | locus YBL061C, strain skt5, active compounds read low 0.989 | locus YBR009C, strain hhf1, active compounds read low 0.979 | locus YBR021W, strain FUR4, active compounds read low 0.953 | locus YBR023C, strain chs3, active compounds read low 0.983 | locus YBR171W, strain sec66, active compounds read low 0.963 | locus YBR229C, strain ROT2, active compounds read low 0.949 | locus YBR231C, strain swc5, active compounds read low 0.953 | locus YBR279W, strain paf1, active compounds read low 0.972 | locus YCL011C, strain gbp2, active compounds read low 0.975 | locus YCL016C, strain dcc1, active compounds read low 1 | locus YCL029C, strain bik1, active compounds read low 0.973 | locus YCL069W, strain vba3, active compounds read low 0.992 | locus YCR088W, strain abp1, active compounds read low 1 | locus YDL005C, strain med2, active compounds read low 0.973 | locus YDL035C, strain GPR1, active compounds read low 0.972 | locus YDL040C, strain nat1, active compounds read low 0.992 | locus YDL074C, strain BRE1, active compounds read low 0.984 | locus YDL101C, strain DUN1, active compounds read low 0.976 | locus YDL134C, strain PPH21, active compounds read low 0.983 | locus YDL185W, strain tfp1, active compounds read low 0.991 | locus YDL192W, strain arf1, active compounds read low 0.983 | locus YDR001C, strain nth1, active compounds read low 0.974 | locus YDR069C, strain doa4, active compounds read low 0.952 | locus YDR101C, strain arx1, active compounds read low 0.983 | locus YDR137W, strain rgp1, active compounds read low 0.993 | locus YDR150W, strain NUM1, active compounds read low 0.968 | locus YDR159W, strain sac3, active compounds read low 0.989 | locus YDR162C, strain NBP2, active compounds read low 0.978 | locus YDR195W, strain ref2 0.936 | locus YDR297W, strain sur2, active compounds read low 0.984 | locus YDR318W, strain mcm21, active compounds read low 0.991 | locus YDR334W, strain swr1, active compounds read low 0.976 | locus YDR335W, strain msn5, active compounds read low 0.979 | locus YDR388W, active compounds read low 0.986 | locus YDR392W, strain spt3, active compounds read low 0.994 | locus YDR502C, strain sam2, active compounds read low 0.968 | locus YEL003W, strain gim4, active compounds read low 0.99 | locus YEL037C, strain rad23, active compounds read low 1 | locus YEL061C, strain CIN8 (second series), active compounds read low 0.981 | locus YEL061C, strain CIN8, active compounds read low 0.985 | locus YER015W, strain faa2, active compounds read low 0.969 | locus YER016W, strain bim1, active compounds read low 1.01 | locus YER110C, active compounds read low 0.957 | locus YER111C, strain swi4, active compounds read low 0.975 | locus YER155C, strain BEM2 (second series), active compounds read low 0.929 | locus YER155C, strain BEM2, active compounds read low 0.996 | locus YER167W, strain BCK2, active compounds read low 0.982 | locus YFR010W, strain ubp6, active compounds read low 0.993 | locus YGL078C, strain dbp3, active compounds read low 0.976 | locus YGL086W, strain mad1, active compounds read low 0.976 | locus YGL167C, strain pmr1, active compounds read low 0.979 | locus YGL173C, strain kem1, active compounds read low 1 | locus YGL227W, strain vid30, active compounds read low 0.953 | locus YGL240W, strain doc1, active compounds read low 0.953 | locus YGL248W, strain PDE1, active compounds read low 0.982 | locus YGL253W, strain hxk2, active compounds read low 0.981 | locus YGR078C, strain PAC10, active compounds read low 0.985 | locus YGR135W, strain pre9, active compounds read low 0.968 | locus YGR229C, strain SMI1, active compounds read low 0.992 | locus YGR252W, strain gcn5, active compounds read low 0.906 | locus YHR013C, strain ard1, active compounds read low 1.01 | locus YHR027C, strain rpn1, active compounds read low 0.977 | locus YHR030C, strain SLT2, active compounds read low 0.991 and 0.98 | locus YHR079C, strain IRE1 (second series), active compounds read low 0.989 | locus YHR079C, strain IRE1, active compounds read low 0.971 | locus YHR094C, strain hxt1, active compounds read low 0.994 | locus YHR129C, strain ARP1, active compounds read low 0.994 | locus YHR142W, strain chs7, active compounds read low 0.983 | locus YHR200W, strain rpn10, active compounds read low 0.99 | locus YIL066C, strain RNR3, active compounds read low 0.971 | locus YIL073C, strain SPO22, active compounds read low 1.02 | locus YIL125W, strain kgd1, active compounds read low 0.99 | locus YIR030C, strain dcg1, active compounds read low 0.972 | locus YJL092W, strain hpr5, active compounds read low 0.984 | locus YJL095W, strain BCK1 (second series), active compounds read low 0.996 | locus YJL095W, strain BCK1, active compounds read low 1.03 and 0.998 | locus YJL115W, strain asf1, active compounds read low 0.975 | locus YJL129C, strain trk1, active compounds read low 0.939 | locus YJL134W, strain LCB3, active compounds read low 0.979 | locus YJL154C, strain vps35, active compounds read low 0.994 | locus YJL164C, strain tpk1, active compounds read low 0.994 | locus YJL166W, strain qcr8, active compounds read low 0.971 | locus YJL168C, strain set2, active compounds read low 0.999 | locus YJL187C, strain SWE1 (second series), active compounds read low 0.978 | locus YJL187C, strain SWE1, active compounds read low 0.988 | locus YJR043C, strain POL32, active compounds read low 0.995 | locus YJR066W, strain TOR1, active compounds read low 0.93
